Compound activity from PubChem BioAssay.
HSF-1 act – increases HSF-1 driven luciferase reporter signal. NIH3T3-HGL HSF-1 luciferase reporter, MG132, 8 h; 100% = twice DMSO control signal. activation, % at 9 µM. hit rate 1.7% among 300,000. AID 504408;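 active means mean replicate activation of at least 50% with a set share of replicates each reaching 50%; inconclusive means only one of those two conditions met; inactive means mean below 50% and too few replicates reaching it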
AHR act – activates the human aryl hydrocarbon receptor | P35869 | AHR-responsive luciferase reporter cells, luminescence | activation, % at 5 µM | hit rate 2.5% among 320,000 | AID 2796; in the data active means activation above about 47%
FXN GAA850 act – frataxin GAA850 promoter activation; AID 540364; HEK293 lucGAA850 FXN promoter luciferase reporter, 24 h; percent of 10 µM SAHA response; hit rate 0.56% among 360,000; activation, % at 6 µM;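 active means activation above the average of all compounds screened plus 3 SD, cutoff fixed separately per campaign, cut at about 7.5% in these data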
DAX1 inh – inhibitors of human orphan nuclear receptor DAX1 (NR0B1); inhibition, % at 6.75 µM; P51843; hit rate 0.99% among 340,000; HEK293 Gal4-DAX1 luciferase reporter, luminescence;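 active means inhibition above the mean over all tested compounds plus 3 SD, cut at about 4.2% in these data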;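 further: inhibition shows as a rise in luminescence from relieved DAX1 repression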
Target sequence (P51843 207-470 limits assumed): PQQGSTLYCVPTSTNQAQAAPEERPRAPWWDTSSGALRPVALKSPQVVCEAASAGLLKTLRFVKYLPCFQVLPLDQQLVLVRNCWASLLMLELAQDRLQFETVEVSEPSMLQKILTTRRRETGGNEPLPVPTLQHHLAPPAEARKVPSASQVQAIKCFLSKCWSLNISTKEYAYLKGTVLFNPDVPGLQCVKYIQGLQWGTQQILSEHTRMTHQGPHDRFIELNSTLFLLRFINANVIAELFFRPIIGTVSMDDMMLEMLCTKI
HSF1 inh – HSF1 inhibition | activity change, negative = inhibition, % at 7.5 µM (by protocol) | AID 2098 | hit rate 0.77% among 300,000 | NIH3T3-HGL HSE-luciferase, MG132-induced, luminescence 8 h; hits give low values;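 active means more than half of replicate wells show activity change below -50%, luminescence cut by over half; inconclusive means some wells, but at most half, below -50%; inactive means no replicate well below -50%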;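 further: luciferase reports HSF-1 transcriptional activity via heat shock element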
Large screens that a line does not name were inactive. This is a sample that favours compounds with a hit; in the whole collection about 5.4% have one here.

COC(=O)c1cc(OC)c(OC)cc1NC(=S)N1CCCC1	HSF-1 act 62
CC(=O)CSc1nc2nccnc2[nH]1	none (no result: HSF-1 act, AHR act, HSF1 inh)
Cc1cc2c(cc1C)CN(c1ccccc1)C2	HSF-1 act 56
CCNc1nc(NCC)nc(N/N=C/c2ccc(N(C)C)cc2)n1	none
CCOC(=O)CN/C=C(\C#N)c1ccccc1	DAX1 inh 5.4
O=C(CC1C[C@H](C(=O)N2CCCCC2)[C@@]2(CCc3ccccc3)c3[nH]c4ccccc4c3CCN2C1=O)NCCCn1ccnc1 (some centres undefined)	none (no result: HSF-1 act, HSF1 inh)
Cc1ccc(NC(=O)/C=C/c2cccs2)c([N+](=O)[O-])c1	HSF-1 act 63
O=[N+]([O-])c1cc(C=Nc2ccc3ccccc3c2)ccc1Br	AHR act 68
Cc1noc(C)c1CSCC(=O)Nc1cccc(C(F)(F)F)c1	none (no result: HSF-1 act, HSF1 inh)
CS(=O)(=O)c1ncc(Cl)c(C(=O)Nc2ccc3ccccc3c2)n1	HSF1 inh -93 (no result: AHR act)
Cc1cccc(C)c1OCc1cc(C(=O)N2CCN(c3ccc(F)cc3)CC2)no1	HSF-1 act 70
CN1N=C2c3ccccc3CCC2C1c1ccc(F)cc1 (centres undefined)	AHR act 76 (no result: DAX1 inh)
CCCC(C(=O)NC(C)(C)C)N(C(=O)c1snc(C(N)=O)c1N)c1ccc2c(c1)OCCO2 (centres undefined)	HSF1 inh -74
COc1cccc(NC(=O)CSc2nnc(-c3cc(C)n(-c4ccccc4)c3C)o2)c1	HSF1 inh -53.3
O=C(NCc1ccc(Cl)cc1)N1CCN(S(=O)(=O)c2ccccc2)CC1	none
CCc1nc2c(oc3ccccc32)c(=O)[nH]1	none
CCOc1cnc(C(=O)NNC(=O)C(Br)C(C)C)o1 (centres undefined)	DAX1 inh 7.8
CC(=O)Nc1cccc(NC(=O)CN2c3cccc4cccc(c34)S2(=O)=O)c1	none (no result: HSF-1 act, HSF1 inh)
COC(=O)c1c(NC(=O)COC(=O)CC(NC(C)=O)c2ccccc2)sc(C)c1C (centres undefined)	none
COc1ccc(CN(C)Cc2c(O)ccc3cc(Br)ccc23)cc1OC	HSF-1 act 114
CCN(CC)CCCn1c2c(c(SCC(=O)Nc3ccc4c(c3)OCO4)nc1=O)CCC2	none
c1ccc2c(-c3ccncc3)c[nH]c2c1	none
CCCc1cc(=O)oc2cc(C)c(CN3CCCC3)c(O)c12	HSF-1 act 63
Cc1cccn2c(=O)c(C=O)c(N3CCN(C)CC3)nc12	none
COC(=O)c1ccc(COC(=O)CNC(=O)c2ccco2)cc1	none
Nc1c(C(=O)N/N=C/c2cccnc2)cnn1-c1ccccc1	AHR act 50.9
CNC(=S)N/N=C/c1c2ccccc2c(Cl)c2ccccc12	AHR act 48
CC(=O)NCCNC(=O)c1ccc(CSc2ccc(Cl)cc2)cc1	HSF-1 act 68
COC(=O)C1=C(C(=O)OC)[C@@H]2N(C)c3ccc(OC)cc3[C@@]23C[C@@H](C(=O)OC)N=C3N1	none
N#C/C(=C/c1cccnc1)c1ccccc1	none
Cc1ccc(C)c(Sc2ccc(NC(=O)CCN3C(=O)NC4(CCCC4)C3=O)cc2)c1	none (no result: HSF-1 act, HSF1 inh)
CC(C)(C)c1ccc(OCCCC(=O)Nc2ccc(S(N)(=O)=O)cc2)cc1	HSF-1 act 56
CC1(C)CC(=O)c2c(O)cc(O)cc2O1	none
COCc1cc(C)nc(SCc2ccc([N+](=O)[O-])cc2)c1C#N	DAX1 inh 4.6
O=C(CCCSc1nc2ccccc2c(=O)[nH]1)c1ccc(F)cc1	none
Cc1cccc(N(C(=O)c2ccc(CN3CCOCC3)o2)C(C(=O)NC(C)(C)C)c2ccc(F)cc2)c1 (centres undefined)	HSF-1 act 64
CCOc1ccc(NC(=O)C2CC3CCC2C3)cc1 (centres undefined)	none (no result: DAX1 inh)
[S-]c1nnc(-c2ccc(Br)cc2)n1-c1ccccc1.[Zn+2]	none
CC1(C)CC(=O)C=C(NC2=CC3OC(c4ccccc4)OCC3OC2=O)C1 (centres undefined)	HSF-1 act 116
N/C(=N\OC(=O)C1CCCCC1)c1ccncc1	none
COc1ccc(/C=N/n2c(=O)[nH]c3c([nH]c4ccc(Cl)cc43)c2=O)cc1CN1CCCCC1	none
Cc1ccc(N2C(=O)NC(NS(=O)(=O)c3ccccc3)(C(F)(F)F)C2=O)cc1C (centres undefined)	none
Cc1ccc(NC(=O)c2cccs2)cc1NC(=O)c1cccc(F)c1	HSF-1 act 58, AHR act 64
COC(=O)c1ccc(CNC(=O)C2CCC(=O)N(CCc3ccccn3)C2)cc1 (centres undefined)	none (no result: HSF-1 act, AHR act, HSF1 inh)
COc1ccc([C@H]2CC(=O)C=C(c3ccccc3OC)C2)cc1OC	none (no result: HSF-1 act, HSF1 inh)
O=C(COC(=O)c1ccc(Br)cc1)NCCc1ccccc1	none
O=C(CCn1nc(-c2ccc(Cl)cc2)c2ccccc2c1=O)NN1CCOCC1	none (no result: DAX1 inh)
COC(=O)c1cc(C(C)=O)c(C)[nH]c1=O	DAX1 inh 5.9
O=C(CNC(=O)C1CCCCC1)OCC(=O)c1ccc(Br)cc1	HSF-1 act 65 (no result: AHR act)
O=C1CC(c2ccco2)CC2=C1C1c3ccccc3C(=O)N1c1ccccc1N2 (centres undefined)	none
COc1ccc2nc(SCC(=O)C(C)(C)C)[nH]c2c1	DAX1 inh 4.5
CCNc1nc(NC(C)CC)nc(Oc2ccc(OCC)nn2)n1 (centres undefined)	none
COc1ccc(-c2cc(-c3ccccc3)c(C#N)c(S(C)=O)n2)cc1 (centres undefined)	HSF-1 act 146
CC(=O)Nc1c(C(=O)C2CC2)oc2ccccc12	none
COCCn1c(=O)[nH]c2cc(C(=O)NC3CCCCCC3)ccc2c1=O	HSF1 inh -72
CCOC(=O)c1c(C)[nH]c(O)c1C=Nc1ccc(C(F)(F)F)cc1	AHR act 62
CCCc1ccc(OCc2nc(-c3ccc(NC(=O)c4cccs4)cc3)no2)cc1	HSF-1 act 58
CCn1c(COc2ccc(C)cc2)nc2ccccc21	HSF-1 act 81
COc1cc(N/N=C/c2ccc(N(C)C)cc2)ncn1	AHR act 79
Cn1ncc(Br)c1C(=O)N1CCOCC1	HSF-1 act 55
c1ccc(-c2cn3nc(-c4ccccc4)sc3n2)cc1	DAX1 inh 5.6, HSF1 inh -56
C/C(=N/NC(=O)c1cccs1)c1ccc(NC(=O)COc2ccc(Cl)cc2)cc1	DAX1 inh 4.7
FC(F)(F)c1cnc(/C=C/Nc2ccccc2Cl)c(Cl)c1	HSF-1 act 52
CCc1ccc(NC(=O)CSc2nnc(-c3cnccn3)n2C)cc1	none
COc1ccc(Cl)cc1NC(=O)c1cccc(-n2cnnn2)c1	none (no result: HSF-1 act, AHR act, HSF1 inh)
Cc1cc(C(=O)NCC(c2ccco2)N2CCCC2)c2ccccc2n1 (centres undefined)	none (no result: HSF-1 act, HSF1 inh)
Cc1ncc(CN2CCC(n3nccc3NC(=O)c3ccccc3)CC2)s1	none
CCCNC(=O)Nc1nc2ccccc2s1	DAX1 inh 4.4
CCNC(=O)C1(C)CCN(C(=O)c2cccc(C(F)(F)F)c2)C1 (centres undefined)	none (no result: HSF-1 act, AHR act, DAX1 inh, HSF1 inh)
COc1ccc(C(C(=O)NCc2ccccc2)N(Cc2cccnc2)C(=O)c2snc(C(N)=O)c2N)cc1OC (centres undefined)	DAX1 inh 4.3
CN(C)c1ccc(S(=O)(=O)NCC(=O)N2CCN(S(=O)(=O)c3cccc(F)c3)CC2)cc1[N+](=O)[O-]	none (no result: HSF-1 act, AHR act, HSF1 inh)
